Sampled rows, rich in hits. Any-hit rate of the full collection: about 3.2%.
NTR1 ag – agonists of human neurotensin receptor NTR1; activation, % at 20 µM; AID 493036; actives 0.17% (n = 330,000); NTR1-U2OS beta-arrestin-GFP spot imaging, agonist mode;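 active = activation at or above 40% of the spot to cytoplasm intensity ratio, with at least 20 cells analyzed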;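 note: 0% = DMSO without peptide and 100% = 100 nM NTR1 peptide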
Target sequence (P30989 whole entry, looked up): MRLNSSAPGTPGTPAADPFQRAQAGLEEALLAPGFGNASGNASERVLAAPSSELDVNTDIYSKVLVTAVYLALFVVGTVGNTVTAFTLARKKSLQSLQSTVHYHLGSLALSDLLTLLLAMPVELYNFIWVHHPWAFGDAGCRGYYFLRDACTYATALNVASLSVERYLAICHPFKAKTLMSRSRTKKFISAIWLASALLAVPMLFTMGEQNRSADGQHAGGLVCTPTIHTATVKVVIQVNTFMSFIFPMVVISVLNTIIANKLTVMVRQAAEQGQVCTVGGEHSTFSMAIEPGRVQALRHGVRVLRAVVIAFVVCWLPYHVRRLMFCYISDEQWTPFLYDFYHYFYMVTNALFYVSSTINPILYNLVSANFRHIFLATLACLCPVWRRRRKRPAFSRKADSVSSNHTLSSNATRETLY
AHR activator – activators of human aryl hydrocarbon receptor | P35869 | AHR-responsive luciferase reporter cells, luminescence | actives 2.5% (n = 320,000) | activation, % at 5 µM; in the data active = activation above about 47%;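 note: 0% = vehicle wells and 100% = reference agonist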
APOBEC3A inh – blocks human APOBEC3A ssDNA deamination | inhibition, % at 20 µM | recombinant A3A, FAM/TAMRA ssDNA deamination fluorescence | actives 0.41% (n = 330,000);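 active = at least 40% inhibition at 20 µM here, with at most 30% in a related deaminase screen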;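 note: plate controls were A3A with DMSO for no effect and wells lacking A3A enzyme for full effect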
Target sequence (P31941 whole entry, looked up): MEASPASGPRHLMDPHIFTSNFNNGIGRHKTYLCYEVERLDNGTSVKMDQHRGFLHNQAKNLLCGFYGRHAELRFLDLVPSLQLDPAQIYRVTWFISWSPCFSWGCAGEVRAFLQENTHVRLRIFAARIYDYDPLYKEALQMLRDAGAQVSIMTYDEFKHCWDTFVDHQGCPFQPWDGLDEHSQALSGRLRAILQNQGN
APOBEC3G inh – inhibitors of human APOBEC3G DNA deaminase | Q9HC16 | recombinant A3G, ssDNA deamination FAM/TAMRA fluorescence | inhibition, % at 20 µM | actives 0.28% (n = 330,000) | AID 493012;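 active = inhibition of at least 40% at 20 µM, with no more than 30% in the related APOBEC3A deaminase screen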;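 note: plate controls were DMSO wells with A3G for no effect and wells lacking A3G enzyme for full effect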
Starred values were filed as active, the others as inactive; x = no result shown.

SMILES | NTR1 ag | AHR activator | APOBEC3A inh | APOBEC3G inh
Nc1sc(-c2ccccc2)n[n+]1Cc1cccc2cccnc12 | 8 | 85* | 3 | -2
CC1Cc2ccccc2N1C(=O)COC(=O)Cc1ccc(F)cc1 (stereo not drawn) | 0 | 0 | 0 | -6
CCCCOc1ccc(-c2nnc(-c3ccncc3)o2)cc1 | 4 | 27 | -5 | -2
O=C(COc1cccc2c1CCNC2=O)Nc1cccc(C(F)(F)F)c1 | 4 | 7 | -3 | -12
COc1ccc(OC)c(N(CC(=O)Nc2ccc3c(c2)OCO3)S(=O)(=O)c2ccccc2)c1 | -1 | 32 | 1 | -5
Cc1ccc2ccc(C3C(=O)c4ccccc4C3=O)nc2c1 | 0 | 58* | 1 | 1
Nc1nn2cc(-c3ccc(Br)cc3)nc2c2ccccc12 | 14 | 65* | 1 | -1
CN(C)C(CNC(=O)C1CCN(S(=O)(=O)c2ccccc2C(F)(F)F)CC1)Cc1ccccc1 (stereo not drawn) | -2 | x | -7 | -12
Cc1noc(C)c1NC(=O)Nc1ccc2c(c1)CC(=O)N([C@H](C)CO)C[C@@H](C)[C@H](CN(C)CC1CCCCC1)O2 | 0 | -1 | 0 | -8
CCN(CC(=O)Nc1c(F)cccc1F)C(=O)CCSc1ccc(F)cc1 | -1 | 8 | 0 | -7
O=C(N/N=C/c1ccc2c(c1)OCO2)c1cc2ccccc2o1 | 2 | 69* | 3 | -6
COc1cccc(C(=O)Nc2ccc(C(F)(F)F)n(C)c2=O)c1 | -1 | 56* | 1 | -2
Cc1onc(-c2ccccc2)c1C(=O)NNC(=O)c1ccccc1O | 0 | 78* | 4 | 1
O=C(N/N=C/c1cccc2ccccc12)c1cccnc1 | -1 | 53* | 2 | -2
COc1ccc(/C=N/NC(=O)c2sc(C)nc2C)cc1 | 0 | 56* | 0 | -4
c1ccc(-c2nc3ccccn3c2NCc2ccc3c(c2)OCO3)cc1 | -2 | 70* | 2 | -3
O=C(NC1CC(=O)N(c2ccc(Cl)cc2)C1)C1CC1 (stereo not drawn) | 1 | 1 | 0 | -4
O=C(CCC(=O)N1CCN(Cc2ccc(F)cc2)CC1)Nc1nnc(C(F)(F)F)s1 | 4 | 4 | -5 | -1
COC(=O)C1=C(C)NC=C([N+](=O)[O-])C1c1ccc(OC)cc1 (stereo not drawn) | -2 | 4 | -5 | -6
O=C(NC(=S)Nc1nc2ccccc2s1)c1cccs1 | 4 | 72* | 0 | -4
Cc1ccc(S(=O)(=O)N2CCC(=O)N(CCO)CC2)cc1 | -3 | 0 | -3 | -9
NNc1nc2ccc(F)cc2s1 | 3 | 77* | -2 | -8
Cc1c(Cl)cccc1N=c1c([N+](=O)[O-])nn(-c2ccccc2)n1O | 2 | 55* | 1 | -5
Cn1c(=O)c2cc3c(nc2n(C)c1=O)CC(c1ccccc1)CC3=O (stereo not drawn) | 2 | 59* | -3 | -7
CCn1c(SCC(=O)Nc2nc(C)c(C)s2)nc2cccnc21 | 2 | 52* | 3 | 2
SMILES | NTR1 ag | AHR activator | APOBEC3A inh | APOBEC3G inh
Oc1cccc(Nc2nc(-c3ccccc3Cl)nc3ccccc23)c1 | 8 | 13 | 0 | -4
Cc1cccc(Nc2ncnc3c2cnn3C)c1 | 1 | 5 | 2 | -3
O=C(NNC(=O)c1ccc(Cl)cc1Cl)c1csc(-c2cccnc2)n1 | 4 | 7 | 1 | 3
Cc1cc(NC(=O)CSCC(=O)N2CCN(c3ccccc3)CC2)no1 | 0 | 1 | -5 | -8
O=C(/C=C/c1ccco1)NC(=S)Nc1cccc(-c2nc3ccccc3o2)c1 | 5 | 57* | 1 | -7
COc1cccc(-c2nc(-c3ccc(C(=O)O)cc3)no2)c1 | -1 | 6 | -1 | -12
COc1ccccc1S(=O)(=O)Cc1ccc(C(=O)N2CCN(c3ccccn3)CC2)o1 | 2 | 66* | 0 | -7
Cc1ccc(C(=O)COc2nc(C)cc(C)c2C#N)cc1 | -1 | 46 | -4 | -11
CNc1nc(N)c([N+](=O)[O-])c(Nc2cccc(Cl)c2)n1 | 4 | 58* | 2 | 1
COc1ccc(C)cc1NC(=O)CNC(c1ccccc1)c1ccc(C)cc1 (stereo not drawn) | 5 | 12 | 3 | 0
CCc1nc(SCC(=O)c2ccccc2)c2ccccc2n1 | 7 | 51* | -1 | 17
Cc1ccc(NC(=O)CSCC(=O)N2CCN(c3cccc(C(F)(F)F)c3)CC2)cc1 | 2 | 1 | 3 | -7
Cc1ccccc1/C=N\NC(=O)c1csnn1 | -1 | 51* | 3 | -1
CCN1C(=NCCc2ccc(Br)cc2)N[C@@H](c2ccccc2)[C@H](C(=O)OC)[C@H]1C | 6 | 0 | 39 | 9
O=C(CNC(=O)c1ccc(Cl)cc1)OCCCOC(=O)CNC(=O)c1ccc(Cl)cc1 | 0 | -1 | 9 | 2
Cc1cc(C)c2nc(-c3ccccn3)cc(C(=O)NCc3cc(C)n(C)n3)c2c1 | 5 | 13 | 4 | 4
CSc1ncc(Cl)c(C(=O)Nc2ccccc2Br)n1 | 5 | 11 | 1 | -5
O=C(CSC1=Nc2ccccc2C2CC=NN12)Nc1ccc(F)c(F)c1F (stereo not drawn) | -1 | 51* | 0 | -6
CN(C)c1ccc(-c2nc3ccccn3c2/N=C/c2ccc(Br)cc2)cc1 | 5 | 47* | -1 | -3
CSc1ncc(Cl)c(C(=O)NCc2ccc3c(c2)OCO3)n1 | -1 | 74* | -1 | -5
CCOc1ccc(C(=O)C(C)OC(=O)CN2C(=O)NC(C)(C)C2=O)cc1 (stereo not drawn) | 0 | 0 | -3 | -13
CC(=O)c1c(C)nc(-c2ccccc2)nc1N | -1 | 77* | -4 | -5
Clc1ccccc1-c1csc(Nc2cccnc2)n1 | 0 | 68* | -3 | -3
CCN(CC)c1ccc(-c2sc(Nc3ccccc3)n[n+]2-c2ccc(F)cc2)cc1 | -5 | 63* | -5 | -7
Cc1ccc(C(=O)c2coc3c2C(=O)C(=O)c2ccccc2-3)cc1 | 5 | 50* | -10 | 3
SMILES | NTR1 ag | AHR activator | APOBEC3A inh | APOBEC3G inh
CC(=O)c1sc(N/N=C\c2ccc(N(C)C)cc2)nc1C | 2 | 57* | -14 | -16
Cc1ccc(NC(=O)c2cc(=O)[nH]c3ccc(S(=O)(=O)N4CCOCC4)cc23)cc1 | 0 | 7 | -3 | -7
O=C(CCc1nc2ccccc2[nH]1)NCc1ccc2c(c1)OCO2 | 0 | 8 | -1 | 0
Cc1ccc(OCc2ccc(C(=O)NN)o2)cc1C | 3 | 63* | 3 | 9
Oc1ccc(Nc2ncnc3ccccc23)cc1 | 0 | x | 0 | -2
C#CCn1cc(/C=C2\NC(=O)NC2=O)c2ccccc21 | 0 | 77* | -2 | -6
CC(C)C(NC(=O)c1ccccc1)C(=O)N/N=C\c1ccco1 (stereo not drawn) | 4 | -1 | -2 | -10
c1cn2c(NC3CCCCC3)c(-c3ccc(SC4CCCCC4)cc3)nc2cn1 | 13 | 1 | -4 | -8
CSC1=NC(C(Cl)(Cl)Cl)N=C(c2ccc(C)cc2)N1 (stereo not drawn) | 3 | 67* | 0 | -6

From PubChem BioAssay
